# Assay outcomes from PubChem BioAssay.
# The sample as a whole holds a higher share of hits than the screen did.
# RMI-FANCM inh: disruptors of RMI1/RMI2 association with MM2 peptide – biochemical, fluorescence polarization, human, primary screen; RMI core complex (RMI1/RMI2) binding to FANCM MM2 peptide, human; RMI core complex with F-MM2 peptide; hits give low values; FP signal (polarization) at 33 µM; 70,000 compounds, 0.58% hits; AID 1159607, 2016; in the data active = FP signal below about 40
# Starred values were filed as active, the others as inactive; ! = a repeat was not active.
SMILES,RMI-FANCM inh
N#Cc1c(N)sc2c1CCC2,50
O=C(Cc1csc(SCc2ccc(Br)cc2)n1)NC1CCCC1,66
CCN1CCC[C@H]1CNC(=O)c1c(OC)ccc(Br)c1OC,59
COC(=O)N1CCc2c(sc(NC(=O)c3ccccc3)c2-c2nc3ccccc3s2)C1,70
N#C/C(=C/c1ccoc1-c1ccc([N+](=O)[O-])cc1)C(N)=S,24*
CS(=O)(=O)c1cccc(-c2nnc(NC(=O)c3ccc(S(=O)(=O)N4CCc5ccccc5C4)cc3)o2)c1,64
O=C(NCC1CCCO1)C(=O)Nc1ccc(C(F)(F)F)cc1 (configuration not stated),54
Cc1nc(Sc2nc3ccccc3o2)c2c3c(sc2n1)CCCC3,30*
COc1ccccc1CNC(=O)Cc1csc(Nc2ccccc2)n1,66
Cc1nn(-c2ccc(N3CCN(C(=O)/C=C/c4ccccc4)CC3)nn2)c(C)c1C,55
COC(=O)CSC(C)C(=O)Nc1nnc(C)s1 (configuration not stated),59
COc1ccc(-c2c(C#N)c(SCC(=O)c3ccc4c(c3)OCCO4)nc3c2C(=O)CC(C)(C)C3)cc1,164
COc1ccc(CC(=O)NCCSc2c(-c3ccc(Br)cc3)[nH]c3ccccc23)cc1,58
O=c1[nH]c(CSc2nc3ccccc3o2)nc2ccccc12,55
O=C(CSc1nnc(N2CCN(C(=O)Cc3noc4ccccc34)CC2)s1)Nc1ccccc1,59
OCCN/N=C\c1cc(Cl)cc(Cl)c1O,40
COc1ccc(CC(=O)NCC(c2cccc3ccccc23)N(C)C)cc1 (configuration not stated),51
O=C(Nc1sc2ccccc2c(=O)c1-c1ccc2c(c1)OCO2)c1cccs1,64
O=C(CSc1nnc(NC(=O)c2ccc(F)cc2)s1)Nc1cc(C(F)(F)F)ccc1Cl,55
O=C(COc1ccc(Cl)cc1Cl)Nc1nnc(Cc2cccs2)o1,68
Cc1c(C)c(C)c(C(=O)CCc2cccc(N=Cc3cc(Cl)cc(Cl)c3O)c2)c(C)c1C,40
CN(C)c1ccc(/C=N\N=C/c2ccc(N(C)C)cc2)cc1,67
CC(=O)N1CCc2c(sc(NC(=O)CS(=O)(=O)c3ccc(Cl)cc3)c2C(N)=O)C1,15*
CCOC(=O)c1c(N)oc2c(-c3ccc(C)cc3)c3c(C(=O)OCC)c(N)oc3cc12,22*
CCCOc1cc(Nc2ccc(NS(=O)(=O)c3cccc(Cl)c3)cc2)nc(C)n1,55
SMILES,RMI-FANCM inh
CCOc1ccc(C(=O)Nc2sc3c(c2-c2nc4ccccc4s2)CCN(C(C)C)C3)cc1,-31*
CC1Cc2ccccc2N1C(=O)c1cccn(Cc2ccccc2Cl)c1=O (configuration not stated),50
C=CCn1c(-c2ccc(OC)cc2)c[nH]c1=S,61
O=C(c1ccc2nsnc2c1)N1CCN(C2c3ccccc3-c3ccccc32)CC1,55
N#CC(C#N)=C1CCC(=C(C#N)C#N)CC1,31*
Cc1ccc(OCC(O)CN2CCC(C(N)=O)CC2)cc1C (configuration not stated),56
CC(C)c1cc(=O)[nH]c(-n2nc(-c3cccs3)cc2NC(=O)c2cccs2)n1,75
O=C(NCc1ccc2c(c1)OCO2)C(=O)Nc1ccc(F)c(Cl)c1,52
COc1nc2ccccc2nc1NS(=O)(=O)c1ccc(NC(C)=O)cc1,59
O=C(Nc1nnc(-c2ccc(Br)s2)o1)c1ccc(Cl)s1,67
O=C(O)CCc1csc(NC(=O)c2ccccc2)n1,66
CC(=O)ON1C(=O)c2cccc3cccc(c23)C1=O,52
COc1cccc(CSc2nc(CC(=O)Nc3nnc(C)s3)cc(=O)[nH]2)c1,34*
Fc1ccc(Cn2c3ccccc3c3nn4cnnc4nc32)cc1,28*
CC(C)(C)NC(=O)c1sc2nc(-c3ccc(Cl)cc3)cc(-c3ccco3)c2c1N,66
O=C(CSc1nnc2ccc(-c3ccco3)nn12)Nc1cccc(Cl)c1,67
Cn1c(Sc2cnc(=S)[nH]c2-c2ccccc2)nnc1C(F)(F)F,68
COc1ccc(/C=C2\SC(=S)N(CCC(=O)Nc3cc(C)on3)C2=O)cc1OC,58
Cc1nn(CC(=O)Nc2ccccc2F)c(=O)c2c1cnn2-c1cccc(Cl)c1,52
N#Cc1c(N)nc(SCC(=O)c2ccc(O)c(O)c2)c(C#N)c1-c1ccc(OCc2ccccc2)cc1,14*
CN1C(=O)c2cccc(N)c2C1=O,-41*
COc1ccc(CCC(=O)Nc2cc(-c3ccco3)nn2-c2nc(C)c(C)c(=O)[nH]2)cc1,41
COc1ccc(Nc2nc3ccccc3nc2NS(=O)(=O)c2ccc(NC(C)=O)cc2)cc1,7*!
COc1ccc(-n2c(C)nc3ccc(NC(=O)c4ccc(C(F)(F)F)cc4)cc3c2=O)cc1,70
CCOC(=O)N1CCc2c(sc(NC(=O)CS(=O)(=O)c3ccccc3)c2C#N)C1,65
SMILES,RMI-FANCM inh
C(=NCCc1ccccc1)c1ccccc1,49
COc1cc2cc(CNc3ccc(C)cc3)c(=O)n(CC(=O)Nc3ccc(F)cc3F)c2cc1OC,9*
Cc1cccc(NC(=O)CSc2ccc3nnc(-c4ccc(Cl)cc4)n3n2)c1C,85
CC(C)N1CCc2c(sc(NC(=O)c3ccc(Cl)s3)c2-c2nc3ccccc3s2)C1,-19*
Cc1ccc2nc(-c3ccccc3NC(=O)CCC(=O)O)[nH]c2c1,65
CCOc1cc(/C=C2/SC(=S)N(NC(=O)c3ccc(C)cc3C)C2=O)ccc1O,90
CC(/C=C1\SC(=O)NC1=S)=C\c1ccccc1,36
CCN1CCN(c2nc3ccccc3nc2C(C#N)S(=O)(=O)c2cccs2)CC1 (configuration not stated),69
Cc1ccc2oc(=O)cc(CN3CCOCC3)c2c1,63
C/C(=N\NC(=O)CCCC(=O)O)c1c(-c2ccccc2)c2cc(Cl)ccc2[nH]c1=O,60
CCOc1ccccc1NC(=O)CC1CCCCN1S(=O)(=O)c1cccs1 (configuration not stated),66
CCOC(=O)c1cc2cc(Cl)ccc2o1,53
CCCCN1C(=O)CCc2cc(NC(=O)C3CC3)ccc21,64
Cc1c2c(n3c(nc4ccccc43)c1C#N)SCC2,24*
COc1ccc(-c2cc(-c3ccc(Cl)cc3)nc3sc(C(=O)NCCc4ccccc4)c(N)c23)cc1,-12*
O=C(Cc1n[nH]c(=S)[nH]c1=O)c1cccs1,66
C=Cc1ccc(CSc2nccn3nc(-c4ccc(OC)cc4)cc23)cc1,70
CCNc1nc(SCC(=O)NC(=O)NCc2ccccc2)nc2sc3c(c12)CCN(C)C3,5
COc1ccc(C)cc1NC(=O)Cn1c(=O)n(Cc2ccc(F)cc2)c(=O)c2nccnc21,65
Cc1nnsc1C(=O)NCCn1ncc2c(N3CCN(c4ncccn4)CC3)ncnc21,64
CC(C)CNC(=O)Nc1c[nH]c2ccccc12,60
CCOC(=O)C(C#N)=C1C=C(C)N(c2cccnc2)C(C)=C1,63
COC(=O)c1ccc2nc(NC(=O)COc3ccc(Cl)cc3Cl)sc2c1,64
CCS(=O)(=O)N1CCCc2ccc(N)cc21,68
